Measured values: PubChem BioAssay (NCI)
“And” between values parts separate entries of the source, which are not always exact repeats. Identical values can stand only once. About 79,000 compounds went through this panel and 15% of them were active in at least one assay; those are over-represented in the sample as a whole. Some compounds were tested as several samples or in several runs, with calls that do not always agree. The source made the active and inactive calls. Rule as the data show it: active = growth inhibition above about 70%; inactive = the rest.

Legend:
[1] = NCI Yeast Anticancer Drug Screen. Data for the rad50 strain (AID 155);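 also: 0% = growth of vehicle-only cultures of the same strain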; details: S. cerevisiae rad50 strain growth inhibition; at 50.0 µM; stronger effect = higher value
How it was run: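 Yeast carrying a defined DNA repair defect were exposed to test compounds, and growth was compared with vehicle-treated controls to give percent inhibition.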

[2] = NCI Yeast Anticancer Drug Screen. Data for the mec2-1 strain (AID 157); details: S. cerevisiae mec2-1 strain, at 50.0 µM, stronger effect = higher value
How it was run: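 Cells of the genetically defined mec2-1 yeast strain are incubated with test compound. Inhibition of growth is calculated against vehicle-treated controls.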

[3] = NCI Yeast Anticancer Drug Screen. Data for the sgs1 mgt1 strain (AID 161);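 also: 0% = growth of cultures given vehicle only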; details: S. cerevisiae sgs1 mgt1 strain, at 50.0 µM, stronger effect = higher value
How it was run: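 Read-out: growth inhibition vs vehicle controls. Cells: mutant yeast strain deficient in DNA damage repair.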

[4] = NCI Yeast Anticancer Drug Screen. Data for the cln2 rad14 strain (AID 165);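 also: 0% = growth equal to vehicle treated cultures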; details: S. cerevisiae cln2 rad14 strain, at 50.0 µM, stronger effect = higher value
How it was run: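 The screen exposed genetically defined yeast (cln2 rad14) to test compounds and scored growth inhibition relative to vehicle-treated controls.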

[5] = NCI Yeast Anticancer Drug Screen. Data for the bub3 strain (AID 167); details: S. cerevisiae bub3 mutant strain, at 50.0 µM, stronger effect = higher value
How it was run: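 Compounds were applied to a genetically altered yeast strain carrying a cell-cycle control defect. Growth inhibition was scored against vehicle-treated controls.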

[6] = NCI Yeast Anticancer Drug Screen. Data for the mlh1 rad18 strain (AID 175); details: S. cerevisiae mlh1 rad18 strain growth inhibition; at 50.0 µM; stronger effect = higher value
How it was run: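 Compound-treated yeast growth, normalised to vehicle controls. Strain bears defined DNA repair mutations.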

Compound | growth inhibition [1] | growth inhibition [2] | growth inhibition [3] | growth inhibition [4] | growth inhibition [5] | growth inhibition [6]
CC(C)CNP(=S)(NCC(C)C)c1ccccc1 | 4.5% (inactive) | 12.9% (inactive) | 6.7% (inactive) | 5.55% (inactive) | 18.9% (inactive) | 21.3% (inactive)
c1ccc2c(c1)sc1sc3ccccc3[n+]12 | 5.05% (inactive) | -5.65% (inactive) | 1.8% (inactive) | 3% (inactive) | 3.2% (inactive) | -23.4% (inactive)
C#CC1(O)CCC(C(C)(C)C)CC1 (stereo not drawn) | 10.2% (inactive) and -5.45% (inactive) and 20.4% (inactive) | 6.6% (inactive) and 25.3% (inactive) and -12.8% (inactive) | -7.35% (inactive) and -4.35% (inactive) and -1.95% (inactive) | 7.3% (inactive) and -22.6% (inactive) and 7.2% (inactive) | 9.05% (inactive) and 10.4% (inactive) and -10.2% (inactive) | -17.9% (inactive) and -4.15% (inactive) and 10.8% (inactive)
c1cc(CCN2CCCCC2)ccn1 | -2.75% (inactive) | -6.25% (inactive) | -26.5% (inactive) | -81.7% (inactive) | -21.4% (inactive) | -25.1% (inactive)
CN1CCN(Cc2ccccc2)C(C#N)C1 (stereo not drawn) | -2.6% (inactive) | -8.75% (inactive) | -0.35% (inactive) | -25.9% (inactive) | -17.4% (inactive) | -11.7% (inactive)
C1CC[N-]CC1.CC(=N\O)/C(C)=N/O.CC(=N\O)/C(C)=N/O.C[CH-]C(C)O.[Co+2] | -2% (inactive) | -7.15% (inactive) | 36.3% (inactive) | 8.2% (inactive) | -13.1% (inactive) | 39.9% (inactive)
O=NN1CCOC1=NC1CCCCC1 | -3.65% (inactive) | -12.2% (inactive) | -11.2% (inactive) | -63% (inactive) | -22.7% (inactive) | -9% (inactive)
ClCCCCCCCCCCCl | 10.9% (inactive) | -2.55% (inactive) | -13.2% (inactive) | -11.8% (inactive) | -15.2% (inactive) | -8.8% (inactive)
C1CN([PH+](N2CC2)N2CC2)CCO1.[C-]#[O+].[C-]#[O+].[C-]#[O+].[C-]#[O+].[C-]#[O+].[Mo] | -17.9% (inactive) | -1.7% (inactive) | -7.3% (inactive) | -31.4% (inactive) | 3.9% (inactive) | 3.95% (inactive)
COC(=O)c1nc(-c2ccc3c(n2)C(=O)C(N)=C(OC)C3=O)c(N)c(-c2ccc(OC)c(OC)c2O)c1C | 58% (inactive) | 7.25% (inactive) | 36.1% (inactive) | 26.2% (inactive) | 23.2% (inactive) | 47.5% (inactive)
CN1CCc2cc3c(cc2C1)OCO3 | -22.9% (inactive) and -14.8% (inactive) | 2.5% (inactive) and -16.9% (inactive) | -12.9% (inactive) and 8.55% (inactive) | -22.6% (inactive) and 7.65% (inactive) | -5.85% (inactive) and 2.45% (inactive) | -17.9% (inactive) and 28.6% (inactive)
COc1ccc(CCNC2(C#N)CCCCC2)cc1OC | -9.5% (inactive) | -29.8% (inactive) | 0.05% (inactive) | 10.2% (inactive) | -5.75% (inactive) | -5.25% (inactive)
COC(C(=O)O)(c1ccccc1)c1ccccc1 | -24.8% (inactive) | -18.9% (inactive) | 1.05% (inactive) | -33.9% (inactive) | -9.2% (inactive) | -0.35% (inactive)
S=C(N/N=C/c1ccc(Cl)cc1)NC1CN2CCC1CC2 (stereo not drawn) | -1.6% (inactive) | 9.6% (inactive) | -22.1% (inactive) | -15.8% (inactive) | -7.9% (inactive) | 11.7% (inactive)
CCCCN1C(=O)C(=C/C=C/C=C2\Oc3ccccc3N2CCCS(=O)(=O)O)C(=O)N(CCCC)C1=S | 18% (inactive) | 2.9% (inactive) | 3.75% (inactive) | 15.7% (inactive) | -3.9% (inactive) | 27% (inactive)
CC[N+](CC)(CC)CC | -16.7% (inactive) and -6.2% (inactive) | 2.1% (inactive) and -17.7% (inactive) | 6.6% (inactive) and -1.6% (inactive) | -10.4% (inactive) and 2.05% (inactive) | 0.8% (inactive) and -1.3% (inactive) | -15.8% (inactive) and -4.9% (inactive)
C#CC1(O)CCCCCC1 | 11.6% (inactive) | 3.45% (inactive) | -7.55% (inactive) | 8.55% (inactive) | 12.4% (inactive) | 6.8% (inactive)
O=C1CC(=O)N(C2CCC(C3CCCCC3)CC2)C(=O)N1 (stereo not drawn) | 14.1% (inactive) | 4.85% (inactive) | 27.5% (inactive) | 1.35% (inactive) | 22.3% (inactive) | 5.75% (inactive)
CP1(=S)CC[C@H]2C3=C(CC[C@@H]21)CC(=O)CC3 (stereo partly drawn) | 14.4% (inactive) | 14.6% (inactive) | 11.3% (inactive) | 52.9% (inactive) | 2.9% (inactive) | 16.9% (inactive)

Compound | growth inhibition [1] | growth inhibition [2] | growth inhibition [3] | growth inhibition [4] | growth inhibition [5] | growth inhibition [6]
[N-]=[N+]=C1CNC(=O)NC1=O | 9.9% (inactive) | -19.6% (inactive) | -10.6% (inactive) | 0.05% (inactive) | -0.15% (inactive) | 1.05% (inactive)
CCCCCCCCCl | 14.7% (inactive) | -4.7% (inactive) | 7.75% (inactive) | 20.1% (inactive) | 8.4% (inactive) | -8.5% (inactive)
COc1cc([C@@H]2c3cc4c(cc3C[C@H]3COC(=O)[C@@H]32)OCO4)cc(OC)c1OC | 5.2% (inactive) | -3.05% (inactive) | 10.2% (inactive) | 27.6% (inactive) | 24.4% (inactive) | 13.6% (inactive)
O=C1C2C(C(=O)N1c1ccc(Cl)c(Cl)c1)C1(Cl)C(Cl)=C(Cl)C2(Cl)C1(Cl)Cl (stereo not drawn) | 91.8% (active) | 95.2% (active) | 96.1% (active) | 86.5% (active) | 94.1% (active) | 95.7% (active)
CP1CC(Br)C(Br)C1 (stereo not drawn) | 3.6% (inactive) | -5% (inactive) | 19.9% (inactive) | -7.05% (inactive) | 6.5% (inactive) | 2.5% (inactive)
CCCCOP(=O)(/C=C/c1ccccc1)OCCCC | 86.3% (active) | 77.9% (active) | 80.2% (active) | 24.7% (inactive) | 74.2% (active) | 80.8% (active)
c1ccc2c(c1)-c1ccccc1C1NC21 (stereo not drawn) | 21.3% (inactive) and 69% (inactive) | 2.3% (inactive) and 47.4% (inactive) | 21.9% (inactive) and 48.2% (inactive) | 10.7% (inactive) and 56.1% (inactive) | 20.5% (inactive) and 98.5% (active) | -50.5% (inactive) and 51.2% (inactive)
NCCc1cc2c3c(c1)CCCN3CCC2 | 96.5% (active) | 96.5% (active) | 94.5% (active) | 88.7% (active) | 94.9% (active) | 98.2% (active)
O=C(O)CC1OCC=C2CN3CCC45c6ccccc6NC4C1C2CC35 (stereo not drawn) | -30.8% (inactive) and 9.3% (inactive) | -15.9% (inactive) and -13.8% (inactive) | -31.9% (inactive) | 19.6% (inactive) | -57.6% (inactive) | -15.2% (inactive) and 18.8% (inactive)
O=P(O)(O)CCCCP(=O)(O)O.[Zn+2] | -3.05% (inactive) | -2.45% (inactive) | 1.6% (inactive) | -5.1% (inactive) | 3.75% (inactive) | 7.05% (inactive)
CC(=O)c1ccccc1O | 10.8% (inactive) and 2.05% (inactive) | 11.4% (inactive) and -10.9% (inactive) | -53.4% (inactive) and -0.4% (inactive) | -13.4% (inactive) and 2.05% (inactive) | -16.9% (inactive) and 3.7% (inactive) | -29.4% (inactive) and -4.5% (inactive)
CC(=O)C1(c2ccccc2)CCCN(C)CC1 (stereo not drawn) | -7.8% (inactive) | -8.95% (inactive) | 8.2% (inactive) | 1.35% (inactive) | 3.45% (inactive) | -3.45% (inactive)
CCCCSP(=S)(SCCCC)c1ccc(Cl)cc1 | 30.7% (inactive) | 9.4% (inactive) | 13.8% (inactive) | 17.6% (inactive) | 19% (inactive) | 14.2% (inactive)
CCOC(=O)C(Cc1ccc(N(CCCl)CCCl)cc1)NC(=O)CNC(C)=O (stereo not drawn) | 2.4% (inactive) | -7.85% (inactive) | 14.7% (inactive) | 1.45% (inactive) | -10.4% (inactive) | 10.3% (inactive)
CN(C)P(=O)(N(C)C)N1CCCCCC1 | -8.2% (inactive) | -21.6% (inactive) | 0% (inactive) | -18.4% (inactive) | 3.4% (inactive) | -10.6% (inactive)
NC(CCCCCP(=O)(O)O)C(=O)O (stereo not drawn) | -38.8% (inactive) | -29.8% (inactive) | -63.3% (inactive) | -12.3% (inactive) | -17.4% (inactive) | -37.5% (inactive)
CC1=C(O)C(=O)[C@@H]2O[C@@H]2C1=O | 42% (inactive) | 29.6% (inactive) | 43.8% (inactive) | 14% (inactive) | 31.3% (inactive) | -35.4% (inactive)
NC1=C(N2CC2)C(=O)C(N)=C(N2CC2)C1=O | 9.1% (inactive) | -21.4% (inactive) | -8.4% (inactive) | 7.9% (inactive) | -25.6% (inactive) | -12.7% (inactive)
CC(=O)Nc1ccc(C(=O)O)cc1 (tested in a mixture with another compound) | -25.9% (inactive) | -43.6% (inactive) | -17.4% (inactive) | 3.65% (inactive) | -46.2% (inactive) | -7.75% (inactive)
